Source: the supplement of paper PMC3545927
The other results are listed elsewhere or left out. How many sequences the whole screen found active is unknown.

B1: HC140 (peptide)
chain: CAEVVPSTWVAGNASASA
B2: HC1533 (peptide)
chain: CAESAGVQEDAGNASASA
B3: HC305 (peptide)
chain: CAQLFTFSPRAGNASASA
B4: HC248 (peptide)
chain: CASIFLLALLAGNASASA
B5: HC434 (peptide)
chain: CAGNWFGCTWAGNASASA
B6: FS-1943 (peptide)
chain: CARAHRSVLAAGNASASA
B7: HC1428 (peptide)
chain: CAAVTHINSVAGNASASA
B8: FS-96 (peptide)
chain: CATCSRHKRRAGNASASA
B9: FS-1240 (peptide)
chain: CANRKRSKRRAGNASASA
B10: FS-773 (peptide)
chain: CAFRSRSKRRAGNASASA
B11: FS-774 (peptide)
chain: CAFRSRSLREAGNASASA
B12: FS-3137 (peptide)
chain: CASRKRSFFRAGNASASA
B13: FS-1099 (peptide)
chain: CATRARSLRFAGNASASA
B14: FS-1239 (peptide)
chain: CANRKRNKKQAGNASASA
B15: HC1360 (peptide)
chain: CADLSDGSWSAGNASASA
B16: FS-3261 (peptide)
chain: CARRIRFVGRAGNASASA
B17: FS-1161 (peptide)
chain: CARRQVWKRRAGNASASA
B18: FS-713 (peptide)
chain: CARRLRDKRRAGNASASA
B19: HC1645 (peptide)
chain: CAGWFTAGYSAGNASASA
B20: HC2229 (peptide)
chain: CAEVVTSTYVAGNASASA
B21: HC134 (peptide)
chain: CAEVVCSTWVAGNASASA
B22: FS-899 (peptide)
chain: CAYDCRCKRGAGNASASA
B23: FS-665 (peptide)
chain: CAILHRQKRGAGNASASA
B24: FS-309 (peptide)
chain: CAVHHRPKRGAGNASASA
B25: HC2406 (peptide)
chain: CAEVPCHRPMAGNASASA
B26: HC486 (peptide)
chain: CARCDLEDRDAGNASASA
B27: HC976 (peptide)
chain: CAVQNEITLTAGNASASA

Target: furin, P09958
Experiment: furin cleavage Z-score vs untreated control; higher = more cleavage, active = 3.5 or more, inactive = 1 or less, 8 variable residues between constant flanks
Outline: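 The cleavage Z-score is the log read count relative to furin-free reactions, lowess-adjusted and scaled by median absolute deviation. Counts came from sequencing DNA released from bead-bound 8-mer peptide–cDNA fusions after digestion with purified furin for 7.5, 15 or 30 min.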
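Also: purified furin at 1:10 enzyme:substrate in 50 mM HEPES pH 7.5.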

Chain of furin, P09958 (P09958 whole entry): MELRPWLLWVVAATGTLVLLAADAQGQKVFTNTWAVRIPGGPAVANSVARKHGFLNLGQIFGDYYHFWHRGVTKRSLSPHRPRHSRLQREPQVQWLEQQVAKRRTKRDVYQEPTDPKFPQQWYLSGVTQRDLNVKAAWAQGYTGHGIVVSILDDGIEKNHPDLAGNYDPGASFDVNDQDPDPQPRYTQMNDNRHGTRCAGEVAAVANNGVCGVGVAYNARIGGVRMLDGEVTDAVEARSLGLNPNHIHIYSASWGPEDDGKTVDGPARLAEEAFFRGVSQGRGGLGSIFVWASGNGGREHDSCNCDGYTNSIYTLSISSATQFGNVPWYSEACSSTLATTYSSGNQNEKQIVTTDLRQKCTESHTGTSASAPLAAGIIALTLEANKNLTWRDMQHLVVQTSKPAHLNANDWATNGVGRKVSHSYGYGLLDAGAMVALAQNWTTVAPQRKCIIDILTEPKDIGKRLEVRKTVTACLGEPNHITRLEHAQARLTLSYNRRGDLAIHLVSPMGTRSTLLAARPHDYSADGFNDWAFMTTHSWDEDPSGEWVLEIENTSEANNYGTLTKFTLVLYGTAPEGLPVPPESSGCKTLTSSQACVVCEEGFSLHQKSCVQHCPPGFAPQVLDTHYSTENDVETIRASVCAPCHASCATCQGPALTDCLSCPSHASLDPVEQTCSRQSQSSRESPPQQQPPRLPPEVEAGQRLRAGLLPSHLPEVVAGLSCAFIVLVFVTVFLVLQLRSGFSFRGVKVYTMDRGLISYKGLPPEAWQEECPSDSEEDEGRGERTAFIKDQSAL

| Sequence | furin cleavage Z-score (7.5 min) | furin cleavage Z-score (15 min) | furin cleavage Z-score (30 min) |
| --- | --- | --- | --- |
| B1 | -0.678 (inactive) | -0.107 (inactive) | 0.5 (inactive) |
| B2 | -0.496 (inactive) | -1.46 (inactive) | -0.975 (inactive) |
| B3 | -0.105 (inactive) | -0.574 (inactive) | 0.219 (inactive) |
| B4 | -0.433 (inactive) | -0.299 (inactive) | -0.909 (inactive) |
| B5 | 2 | 1.1 | -0.112 (inactive) |
| B6 | -0.832 (inactive) | -0.15 (inactive) | 2.24 |
| B7 | -1.27 (inactive) | -0.864 (inactive) | -0.253 (inactive) |
| B8 | 4.62 (active) | 7.75 (active) | 7.17 (active) |
| B9 | 10.6 (active) | 10.8 (active) | 8.12 (active) |
| B10 | 8.16 (active) | 8.31 (active) | 7.71 (active) |
| B11 | 5.16 (active) | 6.5 (active) | 6.69 (active) |
| B12 | -0.305 (inactive) | 2.22 | 0.35 (inactive) |
| B13 | -0.222 (inactive) | 2.2 | 1.03 |
| B14 | 0.136 (inactive) | 0.864 (inactive) | 2.02 |
| B15 | -0.871 (inactive) | -1.27 (inactive) | -0.416 (inactive) |
| B16 | 0.201 (inactive) | 1.15 | 3.25 |
| B17 | 0.586 (inactive) | 4.58 (active) | 4.41 (active) |
| B18 | 0.73 (inactive) | 2.01 | 1.44 |
| B19 | 0.812 (inactive) | -0.589 (inactive) | 0.435 (inactive) |
| B20 | 0.886 (inactive) | 0.18 (inactive) | 0.589 (inactive) |
| B21 | -0.675 (inactive) | -0.0617 (inactive) | -0.318 (inactive) |
| B22 | 0.698 (inactive) | 0.0271 (inactive) | 1.85 |
| B23 | 12.5 (active) | 12.9 (active) | 9.04 (active) |
| B24 | 12 (active) | 10.8 (active) | 9.72 (active) |
| B25 | -0.721 (inactive) | 1.03 | -0.487 (inactive) |
| B26 | 1.03 | -0.684 (inactive) | -1.47 (inactive) |
| B27 | -0.158 (inactive) | -0.101 (inactive) | 0.696 (inactive) |
